From the supplement of paper PMC6411743
± gives the standard deviation of the averaged measurements. Of roughly 6,200 targets only a part is listed; those with the largest changes were picked by preference.

Compound: Nc1ncnc2c1ncn2[C@@H]1O[C@H](COP(=O)(O)OP(=O)(O)NP(=O)(O)O)[C@@H](O)[C@H]1O [adenylyl imidodiphosphate]
Experiment: NP40-soluble protein abundance relative to vehicle (solubility fold change) (ratio); higher = more soluble protein in presence of AMP-PNP
Method in brief: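 Values are fold changes against the detergent-processed vehicle, based on vsn-normalised intensities. Jurkat crude lysate was treated at eight concentrations from 0.1 to 10 mM (10 min at room temperature, then 3 min at 37 °C), solubilised with 0.8% NP40 and benzonase, ultracentrifuged and analysed by TMT-labelled LC-MS/MS over three independent experiments.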

Chain of UniProt Q9BU76 (Q9BU76 whole entry): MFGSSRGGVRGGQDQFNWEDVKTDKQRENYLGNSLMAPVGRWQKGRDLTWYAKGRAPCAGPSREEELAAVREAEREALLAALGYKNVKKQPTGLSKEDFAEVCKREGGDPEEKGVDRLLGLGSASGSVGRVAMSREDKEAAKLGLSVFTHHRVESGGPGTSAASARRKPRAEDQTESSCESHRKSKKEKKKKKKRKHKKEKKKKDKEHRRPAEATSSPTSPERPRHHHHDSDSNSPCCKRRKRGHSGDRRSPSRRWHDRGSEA
Chain of UniProt Q96RG2 (Q96RG2 whole entry): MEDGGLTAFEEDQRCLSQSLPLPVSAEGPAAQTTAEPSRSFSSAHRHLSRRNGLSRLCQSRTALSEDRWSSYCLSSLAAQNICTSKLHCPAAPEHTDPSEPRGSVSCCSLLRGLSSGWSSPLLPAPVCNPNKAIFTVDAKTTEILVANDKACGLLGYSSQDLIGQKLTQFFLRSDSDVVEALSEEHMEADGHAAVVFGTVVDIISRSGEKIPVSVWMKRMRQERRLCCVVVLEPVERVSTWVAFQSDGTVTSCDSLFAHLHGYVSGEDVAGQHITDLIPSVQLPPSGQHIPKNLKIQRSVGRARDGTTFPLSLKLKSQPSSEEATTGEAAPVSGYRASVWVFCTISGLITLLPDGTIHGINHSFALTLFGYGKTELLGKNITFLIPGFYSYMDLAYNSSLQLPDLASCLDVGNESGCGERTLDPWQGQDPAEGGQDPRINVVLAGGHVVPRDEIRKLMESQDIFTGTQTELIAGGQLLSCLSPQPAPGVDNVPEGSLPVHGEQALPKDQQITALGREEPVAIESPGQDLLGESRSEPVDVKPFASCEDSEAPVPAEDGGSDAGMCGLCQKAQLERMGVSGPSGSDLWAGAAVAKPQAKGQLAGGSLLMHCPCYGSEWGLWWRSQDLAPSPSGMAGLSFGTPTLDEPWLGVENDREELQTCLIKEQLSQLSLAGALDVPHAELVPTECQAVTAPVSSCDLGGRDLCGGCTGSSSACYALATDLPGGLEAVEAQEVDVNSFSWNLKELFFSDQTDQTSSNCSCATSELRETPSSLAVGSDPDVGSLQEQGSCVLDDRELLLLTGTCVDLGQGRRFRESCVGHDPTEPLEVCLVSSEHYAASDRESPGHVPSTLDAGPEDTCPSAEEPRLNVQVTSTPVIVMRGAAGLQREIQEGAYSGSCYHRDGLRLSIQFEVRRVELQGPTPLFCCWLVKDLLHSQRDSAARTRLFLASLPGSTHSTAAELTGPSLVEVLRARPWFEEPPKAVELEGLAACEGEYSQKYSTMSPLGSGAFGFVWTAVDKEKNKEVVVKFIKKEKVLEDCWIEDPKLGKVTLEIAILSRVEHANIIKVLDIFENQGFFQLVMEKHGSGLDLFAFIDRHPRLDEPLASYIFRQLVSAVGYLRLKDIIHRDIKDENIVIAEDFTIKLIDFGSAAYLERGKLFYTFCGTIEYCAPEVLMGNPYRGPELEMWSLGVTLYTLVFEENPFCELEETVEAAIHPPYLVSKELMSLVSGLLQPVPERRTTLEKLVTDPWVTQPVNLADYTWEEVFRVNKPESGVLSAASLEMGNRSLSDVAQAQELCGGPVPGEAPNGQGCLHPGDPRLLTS
Chain of UniProt Q99615 (Q99615 whole entry): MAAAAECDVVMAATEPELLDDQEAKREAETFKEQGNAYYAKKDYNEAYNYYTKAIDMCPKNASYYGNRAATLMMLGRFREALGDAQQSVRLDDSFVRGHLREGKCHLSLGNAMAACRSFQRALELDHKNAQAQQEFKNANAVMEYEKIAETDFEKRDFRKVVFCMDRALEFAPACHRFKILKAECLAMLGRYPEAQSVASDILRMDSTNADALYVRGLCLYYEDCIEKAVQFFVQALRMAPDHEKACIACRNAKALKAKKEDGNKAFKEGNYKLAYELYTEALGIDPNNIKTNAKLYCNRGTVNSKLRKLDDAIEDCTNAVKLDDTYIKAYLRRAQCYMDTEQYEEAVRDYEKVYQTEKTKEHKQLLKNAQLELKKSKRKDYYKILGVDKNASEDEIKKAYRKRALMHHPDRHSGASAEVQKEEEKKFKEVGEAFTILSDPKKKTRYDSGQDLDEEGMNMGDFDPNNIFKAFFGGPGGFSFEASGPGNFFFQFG
Chain of UniProt Q9H089 (Q9H089 whole entry): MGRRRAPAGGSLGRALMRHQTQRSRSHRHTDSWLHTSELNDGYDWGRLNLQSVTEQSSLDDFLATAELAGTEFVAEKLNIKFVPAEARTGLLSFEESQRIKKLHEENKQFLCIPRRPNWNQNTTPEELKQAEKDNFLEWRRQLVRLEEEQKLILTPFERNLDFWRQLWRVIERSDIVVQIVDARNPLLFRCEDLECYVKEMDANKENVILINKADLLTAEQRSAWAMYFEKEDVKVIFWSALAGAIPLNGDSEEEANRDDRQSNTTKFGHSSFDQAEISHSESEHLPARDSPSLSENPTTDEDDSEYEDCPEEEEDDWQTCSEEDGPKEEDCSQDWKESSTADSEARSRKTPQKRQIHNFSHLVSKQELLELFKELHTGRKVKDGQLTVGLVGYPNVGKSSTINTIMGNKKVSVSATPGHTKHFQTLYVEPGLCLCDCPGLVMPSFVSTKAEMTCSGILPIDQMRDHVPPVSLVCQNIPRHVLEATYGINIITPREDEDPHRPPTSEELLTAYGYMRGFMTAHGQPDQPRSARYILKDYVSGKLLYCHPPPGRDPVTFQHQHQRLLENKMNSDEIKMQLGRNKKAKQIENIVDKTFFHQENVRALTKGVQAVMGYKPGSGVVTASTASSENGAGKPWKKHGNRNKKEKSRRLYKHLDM
Chain of UniProt Q9Y5Z4 (Q9Y5Z4 whole entry): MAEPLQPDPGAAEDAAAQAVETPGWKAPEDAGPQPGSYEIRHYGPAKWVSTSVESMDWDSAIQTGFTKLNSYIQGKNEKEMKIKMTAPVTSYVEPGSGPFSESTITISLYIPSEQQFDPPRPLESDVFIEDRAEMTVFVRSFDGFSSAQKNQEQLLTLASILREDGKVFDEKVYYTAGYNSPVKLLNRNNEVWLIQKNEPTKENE
Chain of UniProt Q9NQ29 (Q9NQ29 whole entry): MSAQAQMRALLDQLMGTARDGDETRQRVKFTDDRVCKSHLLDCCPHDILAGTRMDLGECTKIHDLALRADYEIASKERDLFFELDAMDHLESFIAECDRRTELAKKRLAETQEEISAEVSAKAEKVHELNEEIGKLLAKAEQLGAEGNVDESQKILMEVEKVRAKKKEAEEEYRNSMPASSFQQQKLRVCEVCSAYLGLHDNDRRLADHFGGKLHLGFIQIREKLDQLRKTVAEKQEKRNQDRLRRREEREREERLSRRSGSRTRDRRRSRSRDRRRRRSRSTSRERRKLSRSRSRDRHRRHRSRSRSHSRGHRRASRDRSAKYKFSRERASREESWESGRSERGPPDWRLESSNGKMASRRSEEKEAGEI
Chain of UniProt Q9H773 (Q9H773 whole entry, one chain of several): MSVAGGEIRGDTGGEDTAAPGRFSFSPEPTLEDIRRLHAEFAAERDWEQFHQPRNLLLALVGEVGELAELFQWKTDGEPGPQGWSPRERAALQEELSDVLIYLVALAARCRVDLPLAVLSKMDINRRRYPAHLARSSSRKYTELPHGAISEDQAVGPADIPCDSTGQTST
Chain of UniProt Q9UGJ1 (Q9UGJ1 whole entry, one chain of several): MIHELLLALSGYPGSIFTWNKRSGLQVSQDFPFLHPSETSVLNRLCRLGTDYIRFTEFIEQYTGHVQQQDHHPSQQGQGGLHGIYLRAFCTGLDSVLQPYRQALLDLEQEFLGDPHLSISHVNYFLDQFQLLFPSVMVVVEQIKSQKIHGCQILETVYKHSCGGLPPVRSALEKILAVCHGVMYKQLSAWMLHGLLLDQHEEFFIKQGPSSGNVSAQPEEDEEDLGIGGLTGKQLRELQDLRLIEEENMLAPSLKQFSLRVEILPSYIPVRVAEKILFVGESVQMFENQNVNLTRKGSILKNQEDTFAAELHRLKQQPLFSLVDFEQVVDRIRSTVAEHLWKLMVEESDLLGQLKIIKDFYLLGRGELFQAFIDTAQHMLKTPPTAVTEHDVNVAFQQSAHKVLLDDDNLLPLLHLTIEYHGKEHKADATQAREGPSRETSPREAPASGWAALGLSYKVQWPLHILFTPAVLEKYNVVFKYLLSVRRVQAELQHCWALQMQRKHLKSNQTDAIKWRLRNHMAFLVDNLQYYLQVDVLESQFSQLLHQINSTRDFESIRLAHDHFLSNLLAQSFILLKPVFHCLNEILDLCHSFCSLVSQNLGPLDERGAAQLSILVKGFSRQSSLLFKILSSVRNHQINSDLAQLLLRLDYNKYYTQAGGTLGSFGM
Chain of UniProt Q9NSG2 (Q9NSG2 whole entry): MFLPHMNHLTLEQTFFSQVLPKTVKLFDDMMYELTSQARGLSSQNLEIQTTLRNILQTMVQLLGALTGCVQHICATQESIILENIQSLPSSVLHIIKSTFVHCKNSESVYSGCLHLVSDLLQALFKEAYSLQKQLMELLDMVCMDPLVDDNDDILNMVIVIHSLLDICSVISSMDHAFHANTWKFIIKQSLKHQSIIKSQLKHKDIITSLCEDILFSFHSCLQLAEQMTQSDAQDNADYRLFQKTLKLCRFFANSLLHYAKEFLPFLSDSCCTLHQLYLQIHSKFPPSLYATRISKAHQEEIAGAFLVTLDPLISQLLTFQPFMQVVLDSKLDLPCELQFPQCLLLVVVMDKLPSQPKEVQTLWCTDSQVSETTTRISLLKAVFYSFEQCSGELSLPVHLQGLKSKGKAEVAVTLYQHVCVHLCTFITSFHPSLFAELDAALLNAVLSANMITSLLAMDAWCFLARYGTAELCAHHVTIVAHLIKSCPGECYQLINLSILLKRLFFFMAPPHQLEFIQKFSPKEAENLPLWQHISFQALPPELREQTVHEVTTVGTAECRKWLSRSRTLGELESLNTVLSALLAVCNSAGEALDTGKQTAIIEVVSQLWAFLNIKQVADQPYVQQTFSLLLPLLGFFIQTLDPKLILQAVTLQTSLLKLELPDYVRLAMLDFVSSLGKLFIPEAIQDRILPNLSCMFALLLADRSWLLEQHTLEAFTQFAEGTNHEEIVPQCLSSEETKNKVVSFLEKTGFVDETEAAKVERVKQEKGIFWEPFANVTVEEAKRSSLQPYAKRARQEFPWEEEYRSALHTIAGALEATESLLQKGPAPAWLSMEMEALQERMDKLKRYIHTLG

Target	NP40-soluble protein abundance (concentration: 1mM)	NP40-soluble protein abundance (concentration: 2mM)	NP40-soluble protein abundance (concentration: 4mM)	NP40-soluble protein abundance (concentration: 6mM)	NP40-soluble protein abundance (concentration: 8mM)	NP40-soluble protein abundance (concentration: 10mM)
C16orf70 (UniProt Q9BSU1)	1.01 ± 0.056	0.978 ± 0.029	0.982 ± 0.042	1.01 ± 0.018	1.02 ± 0.02	1.05 ± 0.02
UniProt Q9Y5Y5|Q9Y5Y5-2	0.967 ± 0.051	0.97 ± 0.05	0.9611 ± 0.0026	1.04 ± 0.024	1.03 ± 0.032	1.02 ± 0.052
STUB1 (UniProt Q9UNE7)	0.989 ± 0.017	1.02 ± 0.014	0.977 ± 0.018	0.9527 ± 0.0059	0.938 ± 0.018	0.927 ± 0.019
UBAC1 (UniProt Q9BSL1)	0.965 ± 0.0098	1.01 ± 0.011	0.998 ± 0.028	0.955 ± 0.015	0.932 ± 0.036	0.933 ± 0.034
SRPRB (UniProt Q9Y5M8)	1.05 ± 0.021	1.06 ± 0.011	1.04 ± 0.021	1.08 ± 0.014	1.04 ± 0.014	1.08 ± 0.033
RNF114 (UniProt Q9Y508)	1.034 ± 0.0076	0.993 ± 0.021	1.03 ± 0.019	1.024 ± 0.0039	1.04 ± 0.018	1 ± 0.013
UniProt Q96RG2|Q96RG2-2	0.9919 ± 0.0087	0.997 ± 0.048	1.02 ± 0.011	0.982 ± 0.021	1 ± 0.026	0.996 ± 0.024
UniProt Q9UGJ1|Q9UGJ1-2|H3BPU4	1.01 ± 0.037	1.01 ± 0.024	1.04 ± 0.05	1 ± 0.028	1 ± 0.091	1.03 ± 0.08
AMDHD2 (UniProt Q9Y303)	0.968 ± 0.016	0.923 ± 0.048	0.949 ± 0.024	0.954 ± 0.024	0.948 ± 0.02	0.922 ± 0.033
SLC39A10 (UniProt Q9ULF5)	0.998 ± 0.021	1.07 ± 0.045	1.01 ± 0.026	1 ± 0.029	0.985 ± 0.04	0.994 ± 0.036
UniProt Q9UHP3|Q9UHP3-1|Q9UHP3-3	0.966 ± 0.013	0.997 ± 0.015	0.975 ± 0.026	0.963 ± 0.023	0.964 ± 0.013	0.971 ± 0.024
UniProt Q9Y2A7|Q9Y2A7-2	0.972 ± 0.026	0.974 ± 0.034	0.9706 ± 0.0091	1 ± 0.019	0.976 ± 0.02	0.985 ± 0.026
UniProt Q9UKT4|Q9UKT4-2	0.995 ± 0.029	1.03 ± 0.031	1.03 ± 0.072	1 ± 0.061	1.02 ± 0.092	1.02 ± 0.11
AASS (UniProt Q9UDR5)	0.9781 ± 0.0043	0.935 ± 0.098	0.969 ± 0.035	0.947 ± 0.021	0.979 ± 0.01	0.939 ± 0.027
UniProt Q9NUY8|Q9NUY8-2	0.961 ± 0.0094	0.999 ± 0.026	0.986 ± 0.014	1 ± 0.035	0.991 ± 0.027	1.01 ± 0.031
LSG1 (UniProt Q9H089)	0.993 ± 0.019	0.975 ± 0.033	0.987 ± 0.017	0.926 ± 0.03	0.927 ± 0.034	0.924 ± 0.013
UniProt Q9NVM9	1.03 ± 0.027	1.02 ± 0.04	1.05 ± 0.033	1.02 ± 0.069	1.03 ± 0.075	1.03 ± 0.063
REXO4 (UniProt Q9GZR2)	1.06 ± 0.047	1.09 ± 0.073	1.1 ± 0.038	1.17 ± 0.036	1.18 ± 0.039	1.21 ± 0.051
HEBP2 (UniProt Q9Y5Z4)	0.978 ± 0.012	0.9687 ± 0.0064	0.952 ± 0.023	0.957 ± 0.021	0.964 ± 0.018	0.926 ± 0.042
UniProt Q96T76|Q96T76-8|Q96T76-9	0.964 ± 0.013	0.929 ± 0.082	0.972 ± 0.032	0.987 ± 0.036	1.002 ± 0.0053	0.9354 ± 0.0075

Target	NP40-soluble protein abundance (concentration: 1mM)	NP40-soluble protein abundance (concentration: 2mM)	NP40-soluble protein abundance (concentration: 4mM)	NP40-soluble protein abundance (concentration: 6mM)	NP40-soluble protein abundance (concentration: 8mM)	NP40-soluble protein abundance (concentration: 10mM)
UniProt Q9UPT9|Q9UPT9-2	0.953 ± 0.022	0.953 ± 0.035	0.96 ± 0.025	0.922 ± 0.027	0.936 ± 0.021	0.922 ± 0.02
NSMCE4A (UniProt Q9NXX6)	0.993 ± 0.068	0.945 ± 0.067	0.967 ± 0.056	0.933 ± 0.017	0.96 ± 0.026	0.941 ± 0.09
TIPIN (UniProt Q9BVW5)	0.948 ± 0.06	1.04 ± 0.14	0.933 ± 0.072	0.928 ± 0.063	0.911 ± 0.057	0.929 ± 0.093
UniProt Q99828|Q99828-2	1.001 ± 0.0091	0.977 ± 0.03	0.993 ± 0.035	0.9794 ± 0.0058	0.949 ± 0.036	0.95 ± 0.025
UniProt Q9BU76|Q9BU76-4	1.03 ± 0.04	1.04 ± 0.052	1 ± 0.067	1.01 ± 0.035	0.99 ± 0.031	0.989 ± 0.038
UniProt Q9NRY4	0.9859 ± 0.0086	0.971 ± 0.035	0.999 ± 0.028	0.984 ± 0.03	0.964 ± 0.036	0.935 ± 0.024
UniProt Q9NSG2|Q9NSG2-2|Q9NSG2-3	0.991 ± 0.028	0.991 ± 0.015	0.993 ± 0.011	0.955 ± 0.022	0.964 ± 0.031	0.968 ± 0.015
CHST12 (UniProt Q9NRB3)	1.001 ± 0.0077	0.999 ± 0.01	0.9935 ± 0.0064	1 ± 0.016	1.017 ± 0.0078	1.011 ± 0.0063
UniProt Q9BYX2|Q9BYX2-2	0.981 ± 0.013	0.9921 ± 0.0015	1 ± 0.028	0.985 ± 0.042	0.972 ± 0.012	0.9639 ± 0.0013
UniProt Q9Y639|Q9Y639-1	1.01 ± 0.056	1.05 ± 0.055	1.01 ± 0.056	0.986 ± 0.028	0.984 ± 0.055	0.961 ± 0.025
ASF1A (UniProt Q9Y294)	0.958 ± 0.077	0.863 ± 0.091	0.904 ± 0.068	0.921 ± 0.037	0.946 ± 0.032	0.844 ± 0.11
PSMB7 (UniProt Q99436)	0.946 ± 0.04	0.909 ± 0.061	0.906 ± 0.057	0.928 ± 0.086	0.918 ± 0.081	0.9 ± 0.13
UniProt Q9NQ29|Q9NQ29-3|Q9NQ29-2	1.02 ± 0.04	1.13 ± 0.12	1.11 ± 0.055	1.15 ± 0.027	1.15 ± 0.091	1.35 ± 0.098
UniProt Q9UK76	1.08 ± 0.088	1.1 ± 0.08	1.03 ± 0.067	0.982 ± 0.092	0.893 ± 0.037	0.973 ± 0.1
YBX2 (UniProt Q9Y2T7)	1.02 ± 0.029	1.06 ± 0.013	1.02 ± 0.018	1.01 ± 0.029	1.01 ± 0.036	1.038 ± 0.0094
UniProt Q9Y3B4	0.976 ± 0.061	0.981 ± 0.076	0.993 ± 0.019	0.968 ± 0.016	1.05 ± 0.051	1.01 ± 0.06
NARS2 (UniProt Q96I59)	0.955 ± 0.032	0.904 ± 0.033	0.927 ± 0.036	1 ± 0.048	1 ± 0.011	0.963 ± 0.066
CHMP6 (UniProt Q96FZ7)	1.03 ± 0.028	1.05 ± 0.022	1.03 ± 0.038	1.01 ± 0.03	1.02 ± 0.032	0.964 ± 0.033
MCEE (UniProt Q96PE7)	0.998 ± 0.04	1.01 ± 0.04	0.997 ± 0.046	1.06 ± 0.036	1.03 ± 0.08	1.05 ± 0.1
GDE1 (UniProt Q9NZC3)	1.01 ± 0.043	1.02 ± 0.034	1.01 ± 0.03	1.01 ± 0.08	0.995 ± 0.05	1.01 ± 0.06

Target	NP40-soluble protein abundance (concentration: 1mM)	NP40-soluble protein abundance (concentration: 2mM)	NP40-soluble protein abundance (concentration: 4mM)	NP40-soluble protein abundance (concentration: 6mM)	NP40-soluble protein abundance (concentration: 8mM)	NP40-soluble protein abundance (concentration: 10mM)
CCDC115 (UniProt Q96NT0)	0.994 ± 0.046	1.01 ± 0.043	1.01 ± 0.035	1 ± 0.04	0.968 ± 0.06	0.992 ± 0.041
PFDN2 (UniProt Q9UHV9)	1.05 ± 0.084	1.11 ± 0.11	0.986 ± 0.062	0.928 ± 0.1	0.85 ± 0.016	0.941 ± 0.083
NANS (UniProt Q9NR45)	0.981 ± 0.015	0.932 ± 0.043	0.939 ± 0.011	0.954 ± 0.015	0.948 ± 0.036	0.918 ± 0.027
PUS7 (UniProt Q96PZ0)	1.03 ± 0.035	1.002 ± 0.0077	1.04 ± 0.019	1.008 ± 0.009	1.01 ± 0.015	1.01 ± 0.028
UniProt Q9NZQ3|Q9NZQ3-3	1.04 ± 0.066	0.9853 ± 0.0064	1.03 ± 0.045	0.984 ± 0.029	1.02 ± 0.047	0.99 ± 0.014
CCDC124 (UniProt Q96CT7)	1.13 ± 0.037	1.29 ± 0.15	1.35 ± 0.058	1.58 ± 0.12	1.86 ± 0.17	2.16 ± 0.25
RAB23 (UniProt Q9ULC3)	0.9714 ± 0.0024	0.9596 ± 0.0092	0.974 ± 0.029	1.01 ± 0.029	1.03 ± 0.044	1 ± 0.018
UniProt Q9NXK8|Q9NXK8-2	1.018 ± 0.0035	1 ± 0.031	0.9901 ± 0.0047	0.9994 ± 0.008	1.005 ± 0.0022	0.998 ± 0.024
UCK1 (UniProt Q9HA47)	0.981 ± 0.029	1.01 ± 0.028	1.01 ± 0.011	1.02 ± 0.026	0.9745 ± 0.0089	1.01 ± 0.01
DDX18 (UniProt Q9NVP1)	1.03 ± 0.045	1.03 ± 0.013	1.16 ± 0.046	1.24 ± 0.075	1.35 ± 0.12	1.43 ± 0.15
DNAJC7 (UniProt Q99615)	1.02 ± 0.012	1.05 ± 0.052	1.01 ± 0.015	1.03 ± 0.016	1.02 ± 0.013	1.04 ± 0.024
OSTC (UniProt Q9NRP0)	1.02 ± 0.038	1.02 ± 0.025	1.03 ± 0.049	1.03 ± 0.022	1.039 ± 0.0094	1.04 ± 0.015
UNK (UniProt Q9C0B0)	1.071 ± 0.0069	1.12 ± 0.056	1.11 ± 0.021	1.09 ± 0.072	1.1 ± 0.045	1.11 ± 0.033
UniProt Q9H6A9|Q9H6A9-2	1.01 ± 0.016	1.02 ± 0.027	0.98826 ± 0.00019	0.989 ± 0.028	0.9847 ± 0.0089	0.9795 ± 0.0059
UniProt Q9UG63|Q9UG63-2	1.04 ± 0.06	1.15 ± 0.065	1.41 ± 0.054	1.82 ± 0.11	2.25 ± 0.15	2.54 ± 0.26
DIDO1 (UniProt Q9BTC0)	1.1 ± 0.035	1.18 ± 0.093	1.23 ± 0.043	1.28 ± 0.12	1.27 ± 0.12	1.36 ± 0.12
PSMD1 (UniProt Q99460)	0.902 ± 0.044	0.887 ± 0.06	0.851 ± 0.094	0.863 ± 0.11	0.848 ± 0.098	0.847 ± 0.13
UniProt Q9H773|H3BSA6	1.03 ± 0.02	1.01 ± 0.019	1.041 ± 0.0073	1.03 ± 0.015	1.01 ± 0.019	1 ± 0.022
UniProt Q9H0A0|Q9H0A0-2|A0A087WV29	1.47 ± 0.19	1.5 ± 0.19	1.62 ± 0.21	1.66 ± 0.17	1.79 ± 0.25	1.8 ± 0.17
PNKP (UniProt Q96T60)	1.02 ± 0.041	1.02 ± 0.054	1.1 ± 0.071	1.18 ± 0.021	1.23 ± 0.047	1.22 ± 0.079
